Among the data in PubChem BioAssay are composite z-score values, retold here.

This test in a line: small molecules captured by biotinylated probe aFST – biochemical, small-molecule microarray, fluorescence 635/667, stem cell growth factor project, primary screen (AID 1086).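 Also: score merges 667 nm fluorescence with signal-to-noise of each printed compound spot.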 The following applies: higher = more signal.
With `COc1ccc(CCN2C(=O)[C@@]3(Cc4ccccc42)c2ccccc2C(=O)N(Cc2ccccc2OC)[C@H]3c2ccc(CO)cc2)cc1`, the composite z-score is -0.275.

`O=C1C2C=CC(C(O)c3ccc(Br)cc3)N(Nc3ccccc3F)C2C(=O)N1c1ccccc1` (stereo not drawn) came in with a composite z-score of 0.68.

`C=CCC(OC(C)=O)[C@@H]1[C@@H](N(Cc2cccc3ccccc23)C(=O)Cc2ccc(OC)cc2)c2cc(OCCCO)ccc2N1C(=O)c1ccc2ccccc2n1` (stereo partly drawn) came in with a composite z-score of 0.153.

On to `COC(=O)C(CC#Cc1ccc2c(c1)[C@]1(C(=O)N2)[C@H](c2ccccc2OCCO)N2[C@H](c3ccccc3)[C@H](c3ccccc3)OC(=O)[C@H]2[C@@H]1C(=O)NC[C@H](O)c1ccccc1)C(=O)OC`, for which the composite z-score is -0.158.

`COc1ccc([Si](C)(C)[C@H]2[C@H](CCO)O[C@@]3(C(=O)N(Cc4cccc(N5C(=O)COc6ccccc65)c4)c4ccccc43)[C@@H]2C)cc1` gave a composite z-score of -0.203.

Molecule `CCCCCCc1nc(C2CC2)cc2c1[Si](C(C)C)(C(C)C)OC2` registered a composite z-score of -0.319.

In turn, `C=CCNC(=O)[C@@H]1[C@H]2C(=O)O[C@H](c3ccccc3)[C@H](c3ccccc3)N2[C@H](c2ccc(O)cc2)[C@@]12C(=O)N(C(=O)OCCOC)c1ccc(C#CC3(O)CCCCCC3)cc12` returned a composite z-score of -1.19.

Regarding `CC(CO)N1C(=O)[C@@H]2[C@H]3C(=O)OCC=C[C@H]3OC23C=CCN(Cc2ccccc2)C(=O)[C@@H]13` (stereo partly drawn), the composite z-score is -0.531.

The molecule `[N-]=[N+]=NCc1ccccc1C[C@@]1(C(=O)NCc2ccccc2)N=C(c2ccc(OCCCO)cc2)O[C@@H]1c1ccccc1N=[N+]=[N-]` returned a composite z-score of 1.27.

In turn, `C=CCN1Cc2ccccc2[C@H]2OC(c3ccc(OCCCO)cc3)=N[C@@]2(CC=C)C1=O` returned a composite z-score of 0.633.

Turning to `Cc1cc(C)cc(N2C(=O)CSC2c2cccc([N+](=O)[O-])c2)c1` (stereo not drawn), the composite z-score came out at 0.712.

Take `CCOc1cc(C(O)C2C=CC3C(=O)N(C)C(=O)C3N2Nc2ccccc2)ccc1O` (stereo not drawn): the composite z-score came out at 0.472.

`[N-]=[N+]=Nc1ccccc1C[C@]1(C(N)=O)N=C(c2ccc(OCCCO)cc2)O[C@H]1c1ccccc1N=[N+]=[N-]` came in with a composite z-score of 0.359.

`NC(=O)NCC#Cc1ccc2c(c1)[C@]1(C(=O)N2)[C@H](C(=O)O)[C@H]2C(=O)O[C@H](c3ccccc3)[C@H](c3ccccc3)N2[C@@H]1c1ccc(OCCO)cc1` had a composite z-score of 0.718.

As to `CCCCCCc1nc(C2CC2)cc2c1[Si](C(C)C)(C(C)C)O[C@H]2c1ccccc1`, the composite z-score came out at 0.177.

The molecule `COc1cc2c(cc1OC)CN(C(=O)[C@@H]1[C@H]3C(=O)O[C@H](c4ccccc4)[C@H](c4ccccc4)N3[C@H](c3ccc(OCCO)cc3)[C@@]13C(=O)Nc1ccc(C#CC4(O)CCCCCC4)cc13)CC2` yielded a composite z-score of 0.528.

Take `O=C1C[C@@](C(=O)NCCN2CCOCC2)(c2ccc([N+](=O)[O-])cc2)[C@@H](c2ccc(CO)cc2I)N1C1CCCCC1`: the composite z-score was -0.0352.

For `COC(=O)[C@@]1(Cc2ccc(F)cc2)[C@H]2c3cc(C(=O)N4CCCC4)n(CCc4ccc(O)c(O)c4)c3C[C@H]2CN1C(=O)c1ccccc1`, the composite z-score was determined as 1.05.

The molecule `CC(C)N1C(=O)C[C@@](C(=O)NCCCN(C)C)(c2ccc([N+](=O)[O-])cc2)[C@H]1c1ccc(CO)cc1` showed a composite z-score of 0.27.

In turn, `COC(=O)C1=CC(CCCO)=CC(C2CC2)N(C)C=C1C(=O)OC` (stereo not drawn) came in with a composite z-score of -0.308.

Molecule `COC(=O)c1c(CC[C@@H](CO)NC(=O)N2CCC[C@H]2Cn2cc(Cc3ccccc3)nn2)oc(C(C)=O)c1C(=O)OC` gave a composite z-score of 0.22.

For `O=C(N1CCCCC1)[C@@]1(CCS(=O)(=O)c2ccccc2)COC(c2ccc(OCCCO)cc2)=N1`, the composite z-score was 0.937.

`CC1=C[C@@]2(CO)C(=O)[C@]3(CO3)[C@@H]1[C@H]1[C@]2(C)C=C(CO)C(=O)[C@]12CO2` showed a composite z-score of 0.614.

As to `CCCNC(=O)[C@@]1(c2ccc([N+](=O)[O-])cc2)CC(=O)N(C2CCCCC2)[C@@H]1c1ccc(CO)cc1`, the composite z-score was 0.565.

Regarding `NC(=O)NCC#Cc1ccc2c(c1)[C@]1(C(=O)N2)[C@H](C(=O)NC[C@H](O)c2ccccc2)[C@H]2C(=O)O[C@H](c3ccccc3)[C@H](c3ccccc3)N2[C@@H]1c1ccc(OCCO)cc1`, the composite z-score was determined as 0.0377.

The molecule `O=C1NC(=O)C2C1C=CC(C(O)CCc1ccccc1)N2Nc1ccc(Cl)cc1Cl` (stereo not drawn) showed a composite z-score of 1.55.

In turn, `CCCCC=C[C@@H](NC(=O)c1ccc(-c2ccccc2)cc1)c1ccccc1` showed a composite z-score of 0.517.

In the case of `COc1ccc([Si](C)(C)[C@@H]2[C@@H](CC(=O)N(CCO)Cc3ccccc3)O[C@]3(C(=O)N(Cc4cccc(N5CCOC5=O)c4)c4ccccc43)[C@H]2C)cc1`, the composite z-score is -0.0988.
